A selection: hits, their analogues and other compounds. The true share with any hit is near 2.6%.
NTMT1 inhibitor = inhibitors of human N-terminal methyltransferase NTMT1; 59,000 tested, 2.5% active; Q9BV86; AID 1645870; NTMT1 MTase-Glo SAH luminescence, purified enzyme; Potency, µM (titrated, usually from 114 µM), without a hit: at the top dose activity change, negative = inhibition, actives largely listed as inhibitors;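 further: plate controls were DMSO vehicle for no effect and no enzyme for full effect; nearly all actives have a fitted effect of over 65% in size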
Target sequence (Q9BV86 whole entry, looked up): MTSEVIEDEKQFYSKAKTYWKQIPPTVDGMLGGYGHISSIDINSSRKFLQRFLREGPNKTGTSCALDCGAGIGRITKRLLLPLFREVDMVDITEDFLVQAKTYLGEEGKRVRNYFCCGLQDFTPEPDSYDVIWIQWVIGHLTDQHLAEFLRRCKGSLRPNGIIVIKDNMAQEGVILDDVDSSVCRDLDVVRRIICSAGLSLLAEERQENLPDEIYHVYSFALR
FH mod = Identification of activators of human fumarate hydratase by quantitative high-throughput screening | Fumarate hydratase, mitochondrial (Homo sapiens), P07954 | FH coupled MDH/diaphorase resazurin fluorescence, 15 min | Potency, µM (top dose mostly 79.9 µM), for the others: top-dose activity change, negative = inhibition, most hits filed as inhibitors | 54,000 tested, 0.22% active; further: on the % scale 0 is the no-effect control and ±100 the full control effect; the screen sought activators but most active calls are inhibition curves; nearly all actives have a fitted effect of over 45% in size
HTT prom inh = HTT promoter inhibition. HEK293 HTT promoter firefly luciferase reporter, 24 h. Potency, µM (series often up to 57.5 µM), for the others: at the highest dose activity change, negative = inhibition, hits mostly inhibitors. 48,000 tested, 0.93% active; further: nearly all actives have a fitted effect of over 50% in size
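Firefly luciferase signal from promoter-reporter HEK293 cells was scaled between vehicle (0%) and zero RLU (-100%). Compounds were tested at final concentrations of up to 57.5 uM over 24 h at 37 degrees C. PTC124 at 50 uM final served as control inhibitor.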
HTT-AS act = activators of huntingtin-antisense promoter activity | Potency, µM (top dose mostly 57.5 µM), inactives show at the highest dose activity change, positive = activation, actives largely listed as activators | 48,000 tested, 0.24% active | HEK293 HTT-AS promoter firefly luciferase reporter, 24 h; response scale: percent change from vehicle, -100% = no light; further: nearly all actives have a fitted effect of over 55% in size
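Luminescence was read after Dual-Glo reagent and a 10 min room-temperature incubation. Values were normalized to vehicle (0% activity) and zero RLU (-100% activity). Reporter HEK293 cells had been exposed to compounds (up to 57.5 uM final) for 24 h.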
* marks the source's active call; other numbers are inactive results; u = inconclusive; x = no result shown; ! = not confirmed by another sample; [ ] = remark or other dose. The call rests on the fitted dose curve; in most records, active means well fitted curve in the direction sought with a large enough effect; inconclusive means small, poorly fitted or top-dose-only effect, or another doubt; inactive means no such curve, though single readings can be large; an effect the other way counts as inactive or inconclusive. Potency means the concentration at half of the fitted maximal effect.

SMILES	NTMT1 inhibitor	FH mod	HTT prom inh	HTT-AS act
CCCCCC1CCC(C(=O)Nc2ccc(S(=O)(=O)Nc3nccs3)cc2)CC1 (configuration not stated)	1%	x	x	x
CN(C)c1ccc2cc(C(=O)N[C@@H](CCCN=C(N)CCl)C(=O)NCc3ccccc3)ccc2c1	5.6µM*	-23%[53.3 µM]	-10%	-9%
Cc1ccc(CNCc2ccccc2)s1	8%	2%	3%	-8%
Cc1cc(C)c(Nc2nn3c(=O)c4cc5c(cc4nc3s2)OCO5)c(C)c1	45µM*	-8%	-10%	-7%
COc1ccc(C(=O)Nc2ccc(-c3nc4ccccc4s3)cc2C)cc1Cl	-11%	5%	57%	1µM*
CN1CCN(CCCNC(=O)c2cnn(-c3ccccc3)c2C2CCN(C(=O)OC(C)(C)C)CC2)CC1	-2%	5%	1%	-7%
CCCN1CCCc2cc(CN(CCCN3CCOCC3)C(=O)Nc3ccc(Cl)c(Cl)c3)ccc21	79µM*	u	-30%	-33%
Cc1ccc(C(=O)Nc2ccc(Br)cc2)cc1S(=O)(=O)N1CCOCC1	4%	-15%	20µM*	-22%
CCOc1ccc(CCNC(=O)CCCn2c(=O)c3cccn3c3ccccc32)cc1	u	-4%	-20%	-20%
[Cl][In]([Cl])[Cl]	3.2µM*	-9%	-13%[116 µM]	-18%[116 µM]
CC(=O)Nc1sc2c(c1-c1ccc(OC(F)(F)F)cc1)CCNC2	0%	x	x	x
CCOCc1cc(CN2CCN(c3ccccc3OC)CC2)c(O)c2ncccc12	0%	u	11µM*	-36%
[N-]=[N+]=N[C@]1(CO)O[C@@H](n2ccc(=O)[nH]c2=O)[C@@H](O)[C@@H]1O	26%[57.5 µM]	-17%	x	x
Cc1cc(NC(=O)Nc2nnc(C3CCCCC3)s2)ccc1F	6%	x	x	x
CC(=O)N1CCCC1c1nc2ccccc2n1Cc1c(F)cccc1Cl (configuration not stated)	89µM*	-3%	-11%	-12%
CN(C)c1ccc(/C=C(\C#N)c2nc3ccccc3c(=O)[nH]2)cc1	35µM*	-3%	78%	u
Cc1ccc(N(CC2=NCCN2)c2cccc(O)c2)cc1	89µM*!	-3%[53.3 µM]	4%	-14%
CC(=O)c1cccc(NS(=O)(=O)c2cccc(S(=O)(=O)c3ccc(Br)cc3)c2)c1	-7%	-16%	32µM*	-54%
CC(C)C(C(=O)N(C)C(C)C(N)=O)N(C)C(=O)C1CCCN1C(=O)/C=C/C=C/C(O)C(C)O (configuration not stated)	9%[29.8 µM]	-2%[53.3 µM]	x	x
COc1ccc(OCC(=O)Nc2cc(-c3nc4ccccc4o3)ccc2Cl)cc1	1%	-2%	49%	10µM*
CCOC(=O)N1CCc2c(sc(NCc3ccc(OC)c(OC)c3OC)c2C(=O)Nc2ccc(OC)cc2OC)C1	20%	-15%	u	-86%
COc1ccc(N2CCN(C(=O)Nc3ccc(Cl)cc3)CC2)cc1	-18%	-13%	u	-15%
C[C@H]1CC(=O)Nc2cccc(-c3cnn(C(C)(C)C)c3)c2N1	-8%[57.5 µM]	1%	x	x
CC1CCN(c2ccc(NC(=O)c3cccc(Cl)c3)cc2C(=O)O)CC1	45µM*	-14%	-9%	6%
Cc1ccc(-c2noc(-c3cccnc3NCc3ccco3)n2)cc1	-2%	-20%	62%	u
SMILES	NTMT1 inhibitor	FH mod	HTT prom inh	HTT-AS act
COc1cccc(C2=C(C(C)=O)Sc3nncn3N2C(C)=O)c1	-2%	9%	-18%	u
COc1ccc(C(=O)CSc2nc(C)cc(C)c2C(=O)Nc2ccccc2C)cc1	2.8µM*	-28%	-27%	-6%
CC[C@@H]1C(=O)N(C)c2cnc(Nc3ccc(C(=O)NC4CCC(N5CCN(CC6CC6)CC5)CC4)cc3OC)nc2N1C(C)C (some centres not stated)	25µM*!	3%	-3%	u
COc1cc(O)c(C(CC(=O)N2CCCC(C(=O)N3CCCCC3)C2)c2ccc3c(c2)OCO3)c(OC)c1 (configuration not stated)	7%[228 µM]	x	x	x
COc1ccc(Nc2c3c(nc4ccc(NC(=O)/C=C/c5cc(OC)c(OC)c(OC)c5)cc24)CCCC3)cc1OC	3%	u	32µM*	-77%
CCOC(=O)c1c(NC(=O)/C(C#N)=C/c2ccc(OC)cc2)sc2c1CCC2	11%	10%	-3%	-6%
COc1ccccc1NC(=O)c1c(C)cc(C)nc1SCC(=O)Nc1ccc(C)cc1	21%	-16%	u	-29%
Cc1cccc(N2CCN(S(=O)(=O)c3csc(C(N)=O)c3)CC2)c1C	2%	-11%	14µM*	-57%
CCOc1ccc(CNC(=O)c2ccc(Sc3ccc(C)cc3)c(N)c2)cc1OC	-29%	u	u	-41%
CCCCCCCCCCC(O)C1C=CC2C(=O)N(c3ccccc3)C(=O)C2N1Nc1ccc([N+](=O)[O-])cc1 (configuration not stated)	21%	u	x	x
Cc1ccc(CN2CCC(CNc3ncnc4onc(-c5ccc(F)cc5)c34)CC2)cc1	79µM*	-20%	-21%	-19%
COc1cc(-n2c(=O)c3ccccc3n(Cc3cccc(Cl)c3)c2=O)cc(OC)c1OC	89µM*	2%	-26%	-28%
COc1cccc(CC(=O)Nc2nc(-c3ccc4c(c3)CCN4C(=O)c3ccccc3C)c(C)s2)c1	10%[57.5 µM]	x	x	x
CCN(Cc1ccccc1)C(=O)c1cc2c(=O)[nH]c3ccc(C)cc3c2s1	89µM*	u	-2%	-22%
CC1C2=CC(=O)OC2(O)CC2C1C(OC(=O)c1ccccc1)C(OC(=O)c1ccccc1)C1(O)C2(C)CCC(O)C1(C)C(=O)O (configuration not stated)	-24%[12.6 µM]	-4%[20.6 µM]	x	x
O=C1Cc2cc(S(=O)(=O)N3CCN(c4ccc(CO)cc4)CC3)ccc2N1	50µM*	x	x	x
COc1ccccc1C(=O)OCc1cc(=O)n2c(C)csc2n1	-18%	14%	59%	11µM*
CCc1ccccc1NC(=O)c1ccc2[nH]c(C)c(C)c2c1	-2%	-16%	54%	8.9µM*
CC(C)c1ccc(C2CC(=O)Nc3cc4c(cc32)OCCO4)cc1 (configuration not stated)	2%	u	u	-43%
Cc1cccc(N2CCN(S(=O)(=O)c3cc(C(=O)Nc4ccc(Oc5ccccc5)cc4)ccc3F)CC2)c1C	-1%	-19%	u	-30%
COc1cc(NC(C)CCCN)c2ncccc2c1 (configuration not stated)	40µM*	u	-16%	-3%
Cc1ccc(CNC(=O)c2ccc(-c3nc(CN4CCc5ccccc54)c(C)o3)cc2)cc1	5%	-2%	-36%	-27%
CCOC(=O)N1CCC(CN(Cc2ccc(Cl)cc2)Cc2ccc([N+](=O)[O-])s2)C1 (configuration not stated)	-3%[57.5 µM]	-5%	x	x
CCCN1CCCc2cc(CN(CCCN3CCOCC3)C(=O)Nc3ccc(OCC)cc3)ccc21	-6%	-12%	0%	-12%

Screens as filed in PubChem BioAssay.
